Tgondii IFNg: inhibitors of Toxoplasma gondii growth with IFN-gamma; Toxoplasma gondii growth in IFN-gamma-treated host cells; stronger effect = lower value; activity change, negative = inhibition, % (test concentration not listed); 3.8% of 69,000 active; AID 1259416; in the data active means activity change below about -70%, passing the limit was not always enough;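 further: host cells are HeLa cells infected with Toxoplasma gondii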
Starred values were filed as active, the others as inactive; ! = a repeat was not active. This excerpt belongs to a sample that is enriched for hits.

`COc1cc(OC2CCN(C)CC2)ccc1Nc1ncc2c(n1)n(C1CCCC1)c(=O)n2C` gave Tgondii IFNg -59.
For O=C(Cn1ncc2c(N3CCN(c4ccccn4)CC3)ncnc21)Nc1ccc(Br)cc1 the results were Tgondii IFNg -15.
For CC1=C(C(=O)NCCN2CCC(Cc3ccccc3)CC2)C2(CCCCC2)OC1=O the results were Tgondii IFNg -84*.
`O=C1NCC2(CCCN(C(=O)CCc3c[nH]c4ccccc34)CC2)O1` (centres undefined) gave Tgondii IFNg 5.
Screening Cc1cc(Cl)ccc1NC(=O)Cn1ncc2c(N3CCN(c4ccccn4)CC3)ncnc21 returned Tgondii IFNg 64.
Cc1cccc(N2CCN(C(c3ccccc3)c3nnnn3Cc3ccco3)CC2)c1C (centres undefined) was read as Tgondii IFNg -13.
For Cc1ccc2c(c1)CN(C(=O)c1csc(-c3cccs3)n1)CC(C)O2 (centres undefined) the results were Tgondii IFNg -6.
For O=C(NC1CCCC1)c1nc(Nc2ccc(F)cc2)c2ccccc2n1 the results were Tgondii IFNg -62.
`COCCNc1c(C(=O)OC)c(=O)[nH]c2ccc(F)cc12` gave Tgondii IFNg 35.
`CC(Cc1ccccn1)NC(=O)Cn1c(-c2ccccn2)nc2ccccc21` (centres undefined) gave Tgondii IFNg -48.
CCOc1ccc(CNC(=O)c2nnn(Cc3nc(-c4cccc(C)c4)oc3C)c2C)cc1 was read as Tgondii IFNg -34.
COc1nc(OC)nc(-c2ccc(OC)c(OC)c2OC)n1 was read as Tgondii IFNg 6.
Screening CCN1c2cc(C)ccc2-n2cccc2C12CCN(S(=O)(=O)c1cc(OC)ccc1OC)CC2 returned Tgondii IFNg -103*.
CCCCc1cn(CC2CCN(C(=O)c3ccco3)CC2)nn1 was read as Tgondii IFNg 3.
`CC(=O)Nc1ccc(Cl)c(C(=O)N(C)Cc2ccsc2)c1` gave Tgondii IFNg 1.
`Cc1cc(C)n2c(C(=O)N3CCC4(CCCN(C)C4=O)C3)nnc2n1` (centres undefined) gave Tgondii IFNg -2.
`CCOc1ccccc1N1CCN(Cc2cc3n(n2)CCCNC3)CC1` gave Tgondii IFNg -6.
For C[C@H](CO)N1C[C@H](C)[C@H](CN(C)CC2CCCCC2)OCc2cnnn2CCCC1=O the results were Tgondii IFNg 181.
Screening CN(C)C(=O)N1CCC2(CC1)C(=O)N(C)C2c1ccccc1 (centres undefined) returned Tgondii IFNg -1.
Screening CCCCOC(=O)c1ccc(NC(=O)CSc2nnnn2C2CCCCC2)cc1 returned Tgondii IFNg 13.
`COc1cccc(CNC(=O)Nc2ccc(-c3nc(-c4ccccc4)co3)cc2)c1` gave Tgondii IFNg 72.
Screening O=C(CCC1CCCO1)Nc1ncc(Cc2cccc(C(F)(F)F)c2)s1 (centres undefined) returned Tgondii IFNg -99*.
Cc1nc(-c2cn(C(C)C)c3ncccc23)sc1C(=O)N1CCC2(CC1)OCCO2 was read as Tgondii IFNg -67.
For COc1cc2nc(Cc3cccs3)n(NC(=O)C3CCC3)c(=O)c2cc1OC the results were Tgondii IFNg -10.
CC(C)C(CNC(=O)c1ccc(N2CCCCC2)cc1)N1CCOCC1 (centres undefined) was read as Tgondii IFNg 5.
`CC[C@@]1(O)C(=O)OCc2c1cc1n(c2=O)Cc2cc3c(CN(C)C)c(O)ccc3nc2-1` gave Tgondii IFNg -78*.
Screening CCOC(=O)c1cc(C(N)=S)c(C)nc1C(F)(F)F returned Tgondii IFNg -79*.
For COC(=O)Nc1ccc(S(=O)(=O)N2CCCCC2)cc1 the results were Tgondii IFNg 25.
For O=C(CN1C(=O)CCc2cc(Br)ccc21)N1CCN(c2cccc(C(F)(F)F)c2)CC1 the results were Tgondii IFNg -53.
`CS(=O)(=O)N1CC(C(=O)Nc2nc(-c3ccccn3)cs2)Oc2ccccc21` (centres undefined) gave Tgondii IFNg -101*.
Cc1ccc2nc(COCC(=O)N3CC[C@H](O)[C@@H](O)C3)[nH]c2c1 was read as Tgondii IFNg -3.
For Cc1ccc(S(=O)(=O)NCCc2csc(-c3ccc(F)cc3)n2)s1 the results were Tgondii IFNg -102*.
For N#Cc1cccc(-c2ccc(C3[C@@H]4CN(C(=O)C5CCOCC5)C[C@H]3N4)cc2)c1 (some centres undefined) the results were Tgondii IFNg -10.
For CSc1nn(-c2ccccc2)cc1C(=O)Sc1ccccn1 the results were Tgondii IFNg 27.
CN(C)C(=O)C[C@H]1C[C@@H]2CN(Cc3ccc4c(c3)OCO4)C[C@H]2O1 was read as Tgondii IFNg 76.
O=S(=O)(NCCc1ccncc1)c1cc(C(F)(F)F)cc(C(F)(F)F)c1 was read as Tgondii IFNg 22.
O=C(c1ncn2c1CNS(=O)(=O)c1ccccc1-2)N1CCCCCC1 was read as Tgondii IFNg 82.
For COc1cccc(-c2cccc(CN(C)Cc3cc(C)[nH]n3)c2)c1 the results were Tgondii IFNg -82*.
For CS(=O)(=O)N1CCc2sc(C(=O)Nc3ccccc3F)cc21 the results were Tgondii IFNg -19.
CCC(=O)N1CC[C@H](OCc2csc(C)n2)[C@@H](Cc2ccccc2)C1 was read as Tgondii IFNg -9.
COc1ccccc1-c1ccc2c(c1)O[C@H](CN(C)CC1CCOCC1)[C@@H](C)CN([C@H](C)CO)S2(=O)=O was read as Tgondii IFNg -52.
CCCCCCCCCCCC1C(=O)C(=O)CC(=O)C1=O was read as Tgondii IFNg -82*!.
CC(C)NC(=O)N1Cc2nccn2CC(COc2cccnc2)C1 (centres undefined) was read as Tgondii IFNg 9.
For CCc1ccc(S(=O)(=O)N2CCc3nc(-c4cccc(OC)c4)sc3C2)cc1 the results were Tgondii IFNg -46.
O=C1COc2cc3c(cc2N1)NC(=O)CC3c1nccs1 (centres undefined) was read as Tgondii IFNg -1.
Screening COC(=O)c1ccc(NC(=O)Nc2ccc(-c3nc(-c4cc(C)ccc4C)co3)cc2)cc1 returned Tgondii IFNg 4.
`Cc1nc(-c2ccc(F)cc2)sc1CCNC(=O)c1ccccc1Cl` gave Tgondii IFNg -72*.
Screening COc1ccc(-c2nnc(-c3nc(NCc4ccc5c(c4)OCO5)c4ccccc4n3)o2)cc1 returned Tgondii IFNg 111.
COCCn1ccnc1C1CC(=O)Nc2cc(O)c(C)cc21 (centres undefined) was read as Tgondii IFNg -1.
`Cc1ccc(CN2CCC3C2CCC(=O)N3CCN2CCCC2)s1` (centres undefined) gave Tgondii IFNg 74.
Screening Cc1cccc(NC(=O)N2CCc3nc(-c4ccccc4)sc3C2)c1 returned Tgondii IFNg -6.
Cc1ccc(Nc2nc(C(=O)NC3CCCC3)nc3ccccc23)cc1 was read as Tgondii IFNg -35.
`COc1ccc(CNCCCSc2ncccn2)cc1` gave Tgondii IFNg 20.
COc1ccc2c(c1)CCc1c-2nc2ccccc2c1N1CCOCC1 was read as Tgondii IFNg -98*.
For Cc1cc(C)n(Cc2nc(-c3ccc(NC(=O)c4ccc(N(C)C)cc4)cc3)oc2C)n1 the results were Tgondii IFNg 66.
Screening Cc1cc(C)c(C(=O)N2CCOC(CCCc3ccccc3)C2)c(=O)[nH]1 (centres undefined) returned Tgondii IFNg 9.
`CC(C)[C@H](O)C(=O)N[C@@H](C)C(=O)N[C@H]1C(=O)N(C)CCc2ccccc21` gave Tgondii IFNg -6.

From PubChem BioAssay
